# From PubChem BioAssay (NCATS)
# Inconclusive results are not listed. A call without a number means that no potency is given here. A number with no mark means an inactive call. Active and inactive are the calls of the source. Calls come from the whole dose curve; as a rule, active = well fitted curve in the direction sought with a large enough effect; inconclusive = small, poorly fitted or top-dose-only effect, or another doubt; inactive = no such curve, though single readings can be large; an effect the other way counts as inactive or inconclusive.
# Key:
# [1] = qHTS for Inhibitors of Plasmodium falciparum (7G8) proliferation (AID 504316); note: potency is the fitted concentration of half-maximal effect; nearly all actives have a fitted effect of over 65% in size
# Method in brief: (§1)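 Parasite growth measured as SYBR Green DNA fluorescence (ex 485, em 535 nm) after overnight lysis following 72 h culture at 37 °C, 0.3% parasitemia, 2.5% hematocrit. Values normalized against DMSO and 0.29 uM artemisinin controls, with plate-stack correction.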
# [2] = qHTS for Inhibitors of Plasmodium falciparum (HB3) proliferation (AID 504318); note: potency is the fitted concentration of half-maximal effect; nearly all actives have a fitted effect of over 60% in size
# Method in brief: as §1
# [3] = qHTS for Inhibitors of Plasmodium falciparum (CP250) proliferation (AID 504320)
# Method in brief: as §1
# [4] = qHTS for Inhibitors of Plasmodium falciparum (GB4) proliferation (AID 504315); note: nearly all actives have a fitted effect of over 50% in size
# Method in brief: as §1
structure (smiles),measurement,setting,value
COC(=O)C1=C(C(=O)OC)[C@@H]2N(Cc3ccccc3)c3ccccc3[C@@]23C[C@@H](C(=O)OC)N(S(=O)(=O)c2ccc([N+](=O)[O-])cc2)C3=N1,Potency,[1],1690 nM (active)
same,Potency,[2],1900 nM (active)
COc1ccc(-c2nc(-c3ccccc3)c(Nc3c(C)cccc3C)o2)cc1,Potency,[3],inactive
CC(=O)OC[C@H]1O[C@H](C#Cc2ccc(C(C)(C)C)cc2)C=C[C@H]1OC(C)=O,Potency,[1],1690 nM (active)
C=CCN1c2ccccc2[C@]23C[C@@H](C(=O)OC)N(S(=O)(=O)c4ccc(C#N)cc4)C2=NC(C(=O)OC)=C(C(=O)OC)[C@H]13,Potency,[4],inactive
same,Potency,[3],inactive
COc1ccc([C@]23Cc4cc(C#N)ccc4[C@H](O2)c2c(cc(-c4ccccc4)oc2=O)O3)cc1,Potency,[1],1350 nM (active)
same,Potency,[3],inactive
